Measured values: the supplement of paper PMC9694430
Where a name gives a salt, the structure may show the parent alone.

These compounds were tested on LOC_OS01G21960-cb002 (assay: thermal shift delta Tm vs DMSO control; higher = stronger stabilization (binding)). Conditions: 12.5 µM; protein concentration 2 µM.
How it was run: (§1)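 Heating from 25°C to 95°C at 0.05°C/s, fluorescence was recorded for 19.5 μl wells of 2 μM E. coli-expressed, purified rice kinase domain in 100 mM potassium phosphate pH 7.5, 150 mM NaCl, 10% glycerol and 5 × SYPRO Orange with compound in DMSO. Boltzmann fits gave melting temperatures for this differential scanning fluorimetry assay. The shift reported is the mean of three replicates against the DMSO-only protein.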
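Further: purified Escherichia coli-expressed rice kinase domain construct.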

| Compound | thermal shift delta Tm |
| --- | --- |
| CCNC(=O)Nc1ccc(-c2nc(N3CCOC[C@@H]3C)c3c(n2)C(C)(C)S(=O)(=O)C3)cc1 | 0.34 °C |
| CN1CCN(c2ccc(OC(F)(F)F)c(Nc3ncc4c(n3)-c3c(c(C(N)=O)nn3CCO)CC4)c2)CC1 | 0.64 °C |
| C[C@@H](Oc1cc(-n2cnc3ccc(CN4CCN(C)CC4)cc32)sc1C(N)=O)c1ccccc1C(F)(F)F | 1.19 °C |
| COc1cc(OC)cc(-c2cc3cnc(N)nc3nc2NC(=O)NC(C)(C)C)c1 | 0.33 °C |
| COC(=O)c1ccc2c(c1)NC(=O)/C2=C(\Nc1ccc(N(C)C(=O)CN2CCN(C)CC2)cc1)c1ccccc1 [Nintedanib (BIBF 1120)] | 0.47 °C |
| Cc1[nH]c(/C=C2\C(=O)Nc3ccccc32)c(C)c1CCC(=O)O [Orantinib (TSU-68, SU6668)] | 2.76 °C |
| NC1(c2ccc(-c3nc4ccn5c(=O)[nH]nc5c4cc3-c3ccccc3)cc2)CCC1 | -0.02 °C |
| N#Cc1ccc2[nH]c(O)c(-c3ccc(CN4CCOCC4)cn3)c2c1 | 0.79 °C |
| C=C[C@@](C)(/C=C/c1ccc(O)cc1)CCC=C(C)C [Bakuchiol] | 0.52 °C |
| Cn1cnc2c(F)c(Nc3ccc(Br)cc3F)c(C(=O)NOCCO)cc21 | 0.38 °C |
| CC(C)(C)c1nc(-c2ccc(NC(=O)Nc3cccc(C(F)(F)F)c3)c3ccccc23)c2c(N)nccn12 [kira6] | 2.1 °C |
| CC1=C(C(=O)Nc2cc3cn[nH]c3cc2F)C(c2ccc(C(F)(F)F)cc2)CC(=O)N1 (centres undefined) | 0.33 °C |
| Cc1cn(-c2cc(NC(=O)c3ccc(C)c(Nc4nccc(-c5cnccn5)n4)c3)cc(C(F)(F)F)c2)cn1 [Radotinib] | 0.96 °C |
| COc1ncc(-c2ccc3nccc(-c4ccnnc4)c3c2)cc1NS(=O)(=O)c1ccc(F)cc1F | 1.2 °C |
| CNC(=O)c1cc(COc2nnc(Nc3ccc(Cl)cc3)c3ccoc23)ccn1 [Telatinib] | 0.85 °C |
| COc1cc2nccc(Oc3ccc(NC(=O)C4(C(=O)Nc5ccc(F)cc5)CC4)cc3)c2cc1OC [Cabozantinib malate (XL184)] | 0.57 °C |
| C1=N/C2=N/c3ccc(OCCN4CCCC4)c(c3)COC/C=C/COCc3cccc(c3)C(=C1)N2 [Pacritinib (SB1518)] | 2.75 °C |
| N#Cc1cnc(Nc2cc(NC[C@H]3CNCCO3)c(C(F)(F)F)cn2)cn1 | 0.6 °C |
| COc1cc(N2CCN(C)CC2)ccc1Nc1nccc(-c2cn(C)c3cnccc23)n1 | 1.48 °C |

| Compound | thermal shift delta Tm |
| --- | --- |
| CC(C)(C)NS(=O)(=O)c1cncc(-c2cc(F)c3nc(N)nn3c2)c1 | 0.56 °C |
| CCNC(=O)C#Cc1ccc2c(C(=Nc3ccc(CN(C)C)cc3)c3ccccc3)c(O)[nH]c2c1 | 0.65 °C |
| O=C1NC(=O)[C@@H](c2cn3c4c(cccc24)CCC3)[C@@H]1c1c[nH]c2ccccc12 [Tivantinib (ARQ 197)] | 0.75 °C |
| O=S(=O)(c1cccc2c(I)cccc12)N1CCCNCC1 | 0.53 °C |
| CCN1CCN(Cc2ccc(C(=O)Nc3ccc(C)c(Oc4ccc5c(c4)CC(=O)N5)c3)cc2C(F)(F)F)CC1 | 1.73 °C |
| C[C@@H](Nc1cc(F)cc(F)c1)c1cc(C(=O)N(C)C)cc2c(=O)cc(N3CCOCC3)oc12 | -0.4 °C |
| C[C@H](CN(C)C)Oc1nc(Nc2cc3cccc(Cl)c3cn2)cnc1C#N | 1.95 °C |
| CNC(=O)c1cc(Oc2ccc(NC(=O)Nc3ccc(Cl)c(C(F)(F)F)c3)cc2)ccn1 [Sorafenib] | 2.7 °C |
| COc1ccc(Cl)cc1NC(=O)Nc1cc(C)nc2ccccc12 | 1.37 °C |
| O=C(c1cccc(Cl)c1F)N1CCN(Cc2cccc(Nc3nccs3)n2)CC1 | 0.14 °C |
| CNC(=O)c1ccc(C)c(-n2c(C)cc(OCc3ccc(F)cc3F)c(Br)c2=O)c1 | 0.34 °C |
| CCn1c(-c2nonc2N)nc2c(C#CC(C)(C)O)ncc(OC[C@H]3CCCNC3)c21 | 0.53 °C |
| CCC[C@H](NC(=O)/C(C#N)=C/c1cccc(Br)n1)c1ccccc1 [Degrasyn (WP1130)] | 0.19 °C |
| OC1CCC(Nc2ncc3nc(Nc4c(F)cc(F)cc4F)n([C@H]4CCOC4)c3n2)CC1 (some centres undefined) [Tanzisertib(CC-930)] | 0.08 °C |
| CN(C)C/C=C/C(=O)Nc1cc2c(Nc3ccc(F)c(Cl)c3)ncnc2cc1O[C@H]1CCOC1 [Afatinib (BIBW2992) Dimaleate] | 1.14 °C |
| Cc1cc(O)c(-c2ccc([C@@H](C)CN)cc2)c2c1[nH]c(=O)c1sccc12 [OTS514 hydrochloride] | 1.5 °C |
| Cc1ccc(F)c(NC(=O)Nc2ccc(-c3cccc4[nH]nc(N)c34)cc2)c1 [Linifanib (ABT-869)] | 1.08 °C |
| COc1cc(N2CCC(N(C)C)CC2)ccc1Nc1ncc(Cl)c(Nc2ccccc2P(C)(C)=O)n1 | 1.95 °C |

The compounds below were run on LOC_OS01G39600-cb002 in the same assay as above. Conditions: 12.5 µM; protein concentration 2 µM.
How it was run: as §1

| Compound | thermal shift delta Tm |
| --- | --- |
| CCNC(=O)Nc1ccc(-c2nc(N3CCOC[C@@H]3C)c3c(n2)C(C)(C)S(=O)(=O)C3)cc1 | -0.26 °C |
| CN1CCN(c2ccc(OC(F)(F)F)c(Nc3ncc4c(n3)-c3c(c(C(N)=O)nn3CCO)CC4)c2)CC1 | 0.04 °C |
| C[C@@H](Oc1cc(-n2cnc3ccc(CN4CCN(C)CC4)cc32)sc1C(N)=O)c1ccccc1C(F)(F)F | 0.33 °C |
| COc1cc(OC)cc(-c2cc3cnc(N)nc3nc2NC(=O)NC(C)(C)C)c1 | -0.76 °C |
| COC(=O)c1ccc2c(c1)NC(=O)/C2=C(\Nc1ccc(N(C)C(=O)CN2CCN(C)CC2)cc1)c1ccccc1 [Nintedanib (BIBF 1120)] | 1.74 °C |
| Cc1[nH]c(/C=C2\C(=O)Nc3ccccc32)c(C)c1CCC(=O)O [Orantinib (TSU-68, SU6668)] | 6.8 °C |
| NC1(c2ccc(-c3nc4ccn5c(=O)[nH]nc5c4cc3-c3ccccc3)cc2)CCC1 | 0.19 °C |
| N#Cc1ccc2[nH]c(O)c(-c3ccc(CN4CCOCC4)cn3)c2c1 | 1.95 °C |
| C=C[C@@](C)(/C=C/c1ccc(O)cc1)CCC=C(C)C [Bakuchiol] | 0.57 °C |
| Cn1cnc2c(F)c(Nc3ccc(Br)cc3F)c(C(=O)NOCCO)cc21 | 0.61 °C |
| CC(C)(C)c1nc(-c2ccc(NC(=O)Nc3cccc(C(F)(F)F)c3)c3ccccc23)c2c(N)nccn12 [kira6] | 1.51 °C |
| CC1=C(C(=O)Nc2cc3cn[nH]c3cc2F)C(c2ccc(C(F)(F)F)cc2)CC(=O)N1 (centres undefined) | -0.15 °C |
| Cc1cn(-c2cc(NC(=O)c3ccc(C)c(Nc4nccc(-c5cnccn5)n4)c3)cc(C(F)(F)F)c2)cn1 [Radotinib] | -0.12 °C |
| COc1ncc(-c2ccc3nccc(-c4ccnnc4)c3c2)cc1NS(=O)(=O)c1ccc(F)cc1F | 3.65 °C |
| CNC(=O)c1cc(COc2nnc(Nc3ccc(Cl)cc3)c3ccoc23)ccn1 [Telatinib] | -0.38 °C |
| COc1cc2nccc(Oc3ccc(NC(=O)C4(C(=O)Nc5ccc(F)cc5)CC4)cc3)c2cc1OC [Cabozantinib malate (XL184)] | 0.26 °C |
| C1=N/C2=N/c3ccc(OCCN4CCCC4)c(c3)COC/C=C/COCc3cccc(c3)C(=C1)N2 [Pacritinib (SB1518)] | 4.09 °C |
| N#Cc1cnc(Nc2cc(NC[C@H]3CNCCO3)c(C(F)(F)F)cn2)cn1 | 0.93 °C |
| COc1cc(N2CCN(C)CC2)ccc1Nc1nccc(-c2cn(C)c3cnccc23)n1 | -0.38 °C |

| Compound | thermal shift delta Tm |
| --- | --- |
| CC(C)(C)NS(=O)(=O)c1cncc(-c2cc(F)c3nc(N)nn3c2)c1 | 0.65 °C |
| CCNC(=O)C#Cc1ccc2c(C(=Nc3ccc(CN(C)C)cc3)c3ccccc3)c(O)[nH]c2c1 | 3.52 °C |
| O=C1NC(=O)[C@@H](c2cn3c4c(cccc24)CCC3)[C@@H]1c1c[nH]c2ccccc12 [Tivantinib (ARQ 197)] | 0.54 °C |
| O=S(=O)(c1cccc2c(I)cccc12)N1CCCNCC1 | 0.27 °C |
| CCN1CCN(Cc2ccc(C(=O)Nc3ccc(C)c(Oc4ccc5c(c4)CC(=O)N5)c3)cc2C(F)(F)F)CC1 | -0.14 °C |
| C[C@@H](Nc1cc(F)cc(F)c1)c1cc(C(=O)N(C)C)cc2c(=O)cc(N3CCOCC3)oc12 | -0.77 °C |
| C[C@H](CN(C)C)Oc1nc(Nc2cc3cccc(Cl)c3cn2)cnc1C#N | 0.03 °C |
| CNC(=O)c1cc(Oc2ccc(NC(=O)Nc3ccc(Cl)c(C(F)(F)F)c3)cc2)ccn1 [Sorafenib] | 1.52 °C |
| COc1ccc(Cl)cc1NC(=O)Nc1cc(C)nc2ccccc12 | -1.53 °C |
| O=C(c1cccc(Cl)c1F)N1CCN(Cc2cccc(Nc3nccs3)n2)CC1 | 2.61 °C |
| CNC(=O)c1ccc(C)c(-n2c(C)cc(OCc3ccc(F)cc3F)c(Br)c2=O)c1 | -0.13 °C |
| CCn1c(-c2nonc2N)nc2c(C#CC(C)(C)O)ncc(OC[C@H]3CCCNC3)c21 | 0.32 °C |
| CCC[C@H](NC(=O)/C(C#N)=C/c1cccc(Br)n1)c1ccccc1 [Degrasyn (WP1130)] | -4.1 °C |
| OC1CCC(Nc2ncc3nc(Nc4c(F)cc(F)cc4F)n([C@H]4CCOC4)c3n2)CC1 (some centres undefined) [Tanzisertib(CC-930)] | 0.06 °C |
| CN(C)C/C=C/C(=O)Nc1cc2c(Nc3ccc(F)c(Cl)c3)ncnc2cc1O[C@H]1CCOC1 [Afatinib (BIBW2992) Dimaleate] | 1.17 °C |
| Cc1cc(O)c(-c2ccc([C@@H](C)CN)cc2)c2c1[nH]c(=O)c1sccc12 [OTS514 hydrochloride] | 0.36 °C |
| Cc1ccc(F)c(NC(=O)Nc2ccc(-c3cccc4[nH]nc(N)c34)cc2)c1 [Linifanib (ABT-869)] | 2.02 °C |
| COc1cc(N2CCC(N(C)C)CC2)ccc1Nc1ncc(Cl)c(Nc2ccccc2P(C)(C)=O)n1 | -6.92 °C |
